# Columns and labels:
# Assay in all cases: DAPPL (digital affinity profiling via proximity ligation, sequencing); 10 mM Tris-HCl pH 7.5, 50 mM NaCl, 1 mM DTT, 4% glycerol, room temperature, 30 min; GST-TFs on glutathione beads, 16-mer random dsDNA library, 0.1% formaldehyde crosslink after washing; high values mean tight binding
# Conditions in all cases: protein: recombinant; tags: N-terminal GST; dsDNA, one strand shown
# FLI1 = target: T1, FLI1 (Homo sapiens, UniProt Q01543 1-452)
# T1 sequence: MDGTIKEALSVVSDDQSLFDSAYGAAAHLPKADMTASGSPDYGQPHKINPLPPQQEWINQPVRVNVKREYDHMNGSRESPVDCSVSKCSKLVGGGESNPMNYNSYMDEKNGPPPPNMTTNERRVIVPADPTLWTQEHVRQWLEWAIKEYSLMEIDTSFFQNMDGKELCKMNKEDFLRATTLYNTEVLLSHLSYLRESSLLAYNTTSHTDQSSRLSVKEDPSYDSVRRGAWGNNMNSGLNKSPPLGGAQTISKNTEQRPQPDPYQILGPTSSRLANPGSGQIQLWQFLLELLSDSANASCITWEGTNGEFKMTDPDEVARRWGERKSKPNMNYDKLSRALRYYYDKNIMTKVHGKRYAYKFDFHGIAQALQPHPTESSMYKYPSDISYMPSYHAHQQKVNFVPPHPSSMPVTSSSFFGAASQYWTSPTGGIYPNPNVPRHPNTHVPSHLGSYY
# How it was run: (§1)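 Yeast served to express human transcription factors as GST fusions, which were then captured on glutathione beads and labelled with DNA barcodes. Pooled with a tag-only sample, they were incubated with 200 nmole of a 16-mer random double-stranded DNA library for 30 min at room temperature in Tris/NaCl/DTT/glycerol buffer, washed, crosslinked with 0.1% formaldehyde, ligated by proximity, amplified by PCR and sequenced. Dividing each hexamer's read frequency for a factor by its frequency for the tag-only sample gives the binding signal.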
# ELK1 = target: T2, ELK1 (Homo sapiens, UniProt P19419 1-428)
# T2 sequence: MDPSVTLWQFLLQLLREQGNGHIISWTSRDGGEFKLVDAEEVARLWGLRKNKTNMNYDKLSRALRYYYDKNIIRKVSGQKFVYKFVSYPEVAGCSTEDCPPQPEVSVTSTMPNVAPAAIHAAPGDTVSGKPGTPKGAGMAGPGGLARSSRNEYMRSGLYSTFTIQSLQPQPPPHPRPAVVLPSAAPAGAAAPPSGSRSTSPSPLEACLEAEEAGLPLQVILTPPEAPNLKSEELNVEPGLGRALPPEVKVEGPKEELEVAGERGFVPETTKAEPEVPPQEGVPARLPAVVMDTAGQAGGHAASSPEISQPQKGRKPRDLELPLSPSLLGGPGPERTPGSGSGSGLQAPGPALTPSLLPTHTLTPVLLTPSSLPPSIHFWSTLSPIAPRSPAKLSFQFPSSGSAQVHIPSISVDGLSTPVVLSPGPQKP
# How it was run: as §1
# GABPA = target: T3, GABPA (Homo sapiens, UniProt Q06546 1-454)
# T3 sequence: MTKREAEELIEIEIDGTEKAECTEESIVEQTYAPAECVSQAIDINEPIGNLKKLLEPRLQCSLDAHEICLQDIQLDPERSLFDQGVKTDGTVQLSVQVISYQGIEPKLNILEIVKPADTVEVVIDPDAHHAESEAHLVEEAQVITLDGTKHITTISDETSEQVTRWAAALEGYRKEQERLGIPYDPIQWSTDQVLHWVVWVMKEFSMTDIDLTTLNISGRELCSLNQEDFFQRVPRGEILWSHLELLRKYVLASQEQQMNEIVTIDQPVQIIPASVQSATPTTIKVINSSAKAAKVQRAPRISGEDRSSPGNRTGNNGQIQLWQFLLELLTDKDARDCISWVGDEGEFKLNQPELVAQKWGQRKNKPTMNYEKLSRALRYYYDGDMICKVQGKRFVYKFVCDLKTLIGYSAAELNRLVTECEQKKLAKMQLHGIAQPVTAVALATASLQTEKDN
# How it was run: as §1
# ELF1 = ELF1 (Homo sapiens, UniProt P32519 1-619)
# How it was run: as §1
# EHF = target: T4, EHF (Homo sapiens, UniProt Q9NZC4 1-300)
# T4 sequence: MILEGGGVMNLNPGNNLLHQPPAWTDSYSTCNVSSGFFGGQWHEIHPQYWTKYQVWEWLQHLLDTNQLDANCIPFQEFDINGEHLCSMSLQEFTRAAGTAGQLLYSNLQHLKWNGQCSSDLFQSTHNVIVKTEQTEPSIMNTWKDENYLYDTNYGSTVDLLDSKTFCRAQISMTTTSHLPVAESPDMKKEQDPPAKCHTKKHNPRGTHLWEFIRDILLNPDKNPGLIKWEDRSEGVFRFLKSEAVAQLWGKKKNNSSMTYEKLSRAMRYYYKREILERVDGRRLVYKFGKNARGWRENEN
# How it was run: as §1
# SPIC = target: T5, SPIC (Homo sapiens, UniProt Q8N5J4 1-248)
# T5 sequence: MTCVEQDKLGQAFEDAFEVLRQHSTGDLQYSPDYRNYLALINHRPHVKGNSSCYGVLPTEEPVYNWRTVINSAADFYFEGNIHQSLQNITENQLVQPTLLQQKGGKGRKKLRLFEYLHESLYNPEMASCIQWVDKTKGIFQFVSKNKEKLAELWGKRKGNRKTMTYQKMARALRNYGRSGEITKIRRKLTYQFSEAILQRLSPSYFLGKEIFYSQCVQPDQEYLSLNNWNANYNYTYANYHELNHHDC
# How it was run: as §1
# ELF4 = ELF4 (Homo sapiens, UniProt Q99607 1-663)
# How it was run: as §1
# ELK4 = target: T6, ELK4 (Homo sapiens, UniProt P28324-2 1-405)
# T6 sequence: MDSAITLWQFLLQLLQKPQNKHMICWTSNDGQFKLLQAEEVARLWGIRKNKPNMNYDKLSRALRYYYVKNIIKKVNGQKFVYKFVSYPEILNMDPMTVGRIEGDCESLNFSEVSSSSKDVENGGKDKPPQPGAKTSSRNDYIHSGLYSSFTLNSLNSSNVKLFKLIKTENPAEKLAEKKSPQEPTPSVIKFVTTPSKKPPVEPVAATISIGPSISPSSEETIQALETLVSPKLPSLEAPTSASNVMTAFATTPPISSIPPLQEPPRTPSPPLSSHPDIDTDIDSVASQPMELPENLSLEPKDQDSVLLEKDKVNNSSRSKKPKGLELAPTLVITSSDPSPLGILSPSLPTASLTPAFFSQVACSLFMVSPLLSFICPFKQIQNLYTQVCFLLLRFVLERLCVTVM
# How it was run: as §1
# ELF3 = target: T7, ELF3 (Homo sapiens, UniProt P78545 1-371)
# T7 sequence: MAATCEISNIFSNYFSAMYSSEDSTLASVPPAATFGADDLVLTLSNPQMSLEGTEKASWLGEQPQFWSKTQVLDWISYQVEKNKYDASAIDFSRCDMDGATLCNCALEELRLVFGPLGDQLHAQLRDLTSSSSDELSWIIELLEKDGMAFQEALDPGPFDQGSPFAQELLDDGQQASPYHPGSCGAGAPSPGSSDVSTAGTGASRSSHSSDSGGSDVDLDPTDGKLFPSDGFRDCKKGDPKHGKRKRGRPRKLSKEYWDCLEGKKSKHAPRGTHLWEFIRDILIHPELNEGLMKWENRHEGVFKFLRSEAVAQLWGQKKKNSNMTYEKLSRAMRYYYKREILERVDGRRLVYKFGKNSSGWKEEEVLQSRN
# How it was run: as §1
# ERF = target: T8, ERF (Homo sapiens, UniProt P50548 1-548)
# T8 sequence: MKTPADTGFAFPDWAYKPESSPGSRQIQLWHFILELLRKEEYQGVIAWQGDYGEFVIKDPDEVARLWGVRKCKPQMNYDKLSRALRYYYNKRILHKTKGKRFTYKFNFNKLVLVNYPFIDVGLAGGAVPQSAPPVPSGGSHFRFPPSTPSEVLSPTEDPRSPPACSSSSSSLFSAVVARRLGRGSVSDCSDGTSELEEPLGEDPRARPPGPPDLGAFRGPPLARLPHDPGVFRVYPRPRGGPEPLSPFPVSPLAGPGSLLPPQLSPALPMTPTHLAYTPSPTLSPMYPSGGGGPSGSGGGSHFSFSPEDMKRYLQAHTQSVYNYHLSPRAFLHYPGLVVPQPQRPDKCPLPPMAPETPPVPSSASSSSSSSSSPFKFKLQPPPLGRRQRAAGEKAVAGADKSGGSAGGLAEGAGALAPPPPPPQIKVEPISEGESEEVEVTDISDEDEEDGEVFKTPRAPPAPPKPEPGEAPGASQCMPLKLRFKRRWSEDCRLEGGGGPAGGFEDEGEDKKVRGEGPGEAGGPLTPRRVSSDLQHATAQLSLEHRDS
# How it was run: as §1
# ETV7 = target: T9, ETV7 (Homo sapiens, UniProt Q9Y603 1-341)
# T9 sequence: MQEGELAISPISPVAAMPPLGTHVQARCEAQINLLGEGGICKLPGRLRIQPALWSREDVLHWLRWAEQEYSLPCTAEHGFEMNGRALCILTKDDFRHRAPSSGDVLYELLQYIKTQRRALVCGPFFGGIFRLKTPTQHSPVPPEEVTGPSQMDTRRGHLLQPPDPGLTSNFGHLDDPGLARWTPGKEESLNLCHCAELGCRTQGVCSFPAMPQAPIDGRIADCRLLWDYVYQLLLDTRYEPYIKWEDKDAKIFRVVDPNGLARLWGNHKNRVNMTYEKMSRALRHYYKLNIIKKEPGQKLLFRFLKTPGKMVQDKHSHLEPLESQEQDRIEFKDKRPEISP
# How it was run: as §1
# ETV6 = ETV6 (Homo sapiens, UniProt P41212 1-452)
# How it was run: as §1
# Chain of ELF4 (Q99607 whole entry): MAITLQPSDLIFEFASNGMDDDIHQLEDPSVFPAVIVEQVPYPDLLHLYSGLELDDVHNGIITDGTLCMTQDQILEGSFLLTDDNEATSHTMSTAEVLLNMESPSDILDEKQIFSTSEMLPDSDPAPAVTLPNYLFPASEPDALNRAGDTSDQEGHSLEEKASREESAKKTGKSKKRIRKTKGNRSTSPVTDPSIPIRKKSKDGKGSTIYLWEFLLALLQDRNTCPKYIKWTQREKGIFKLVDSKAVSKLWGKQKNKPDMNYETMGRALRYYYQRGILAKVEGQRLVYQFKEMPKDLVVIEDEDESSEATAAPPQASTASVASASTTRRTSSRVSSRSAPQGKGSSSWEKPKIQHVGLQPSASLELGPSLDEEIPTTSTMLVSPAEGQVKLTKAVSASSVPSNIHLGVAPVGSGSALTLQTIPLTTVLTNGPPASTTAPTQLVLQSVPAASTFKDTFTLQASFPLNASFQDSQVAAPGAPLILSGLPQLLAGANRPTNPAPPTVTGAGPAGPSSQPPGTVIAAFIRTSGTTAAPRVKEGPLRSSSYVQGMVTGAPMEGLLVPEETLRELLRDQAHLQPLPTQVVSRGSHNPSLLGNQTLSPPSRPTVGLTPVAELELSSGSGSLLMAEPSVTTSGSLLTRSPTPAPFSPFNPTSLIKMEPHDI
# Chain of ELF1 (P32519 whole entry): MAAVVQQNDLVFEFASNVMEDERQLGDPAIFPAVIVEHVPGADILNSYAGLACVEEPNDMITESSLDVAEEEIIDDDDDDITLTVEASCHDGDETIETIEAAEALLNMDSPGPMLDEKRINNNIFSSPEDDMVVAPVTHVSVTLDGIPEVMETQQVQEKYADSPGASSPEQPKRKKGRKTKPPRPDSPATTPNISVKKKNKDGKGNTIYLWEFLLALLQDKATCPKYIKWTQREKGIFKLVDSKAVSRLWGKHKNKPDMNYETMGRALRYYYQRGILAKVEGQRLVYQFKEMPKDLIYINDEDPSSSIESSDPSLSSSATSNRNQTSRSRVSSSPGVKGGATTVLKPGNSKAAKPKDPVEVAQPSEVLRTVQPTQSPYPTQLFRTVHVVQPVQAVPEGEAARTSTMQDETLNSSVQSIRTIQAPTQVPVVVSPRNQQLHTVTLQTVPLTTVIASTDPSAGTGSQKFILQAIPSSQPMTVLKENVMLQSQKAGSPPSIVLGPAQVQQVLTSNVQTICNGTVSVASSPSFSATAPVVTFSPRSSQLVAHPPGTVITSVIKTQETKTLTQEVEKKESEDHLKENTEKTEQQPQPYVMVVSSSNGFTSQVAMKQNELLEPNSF
# Chain of ETV6 (P41212 whole entry): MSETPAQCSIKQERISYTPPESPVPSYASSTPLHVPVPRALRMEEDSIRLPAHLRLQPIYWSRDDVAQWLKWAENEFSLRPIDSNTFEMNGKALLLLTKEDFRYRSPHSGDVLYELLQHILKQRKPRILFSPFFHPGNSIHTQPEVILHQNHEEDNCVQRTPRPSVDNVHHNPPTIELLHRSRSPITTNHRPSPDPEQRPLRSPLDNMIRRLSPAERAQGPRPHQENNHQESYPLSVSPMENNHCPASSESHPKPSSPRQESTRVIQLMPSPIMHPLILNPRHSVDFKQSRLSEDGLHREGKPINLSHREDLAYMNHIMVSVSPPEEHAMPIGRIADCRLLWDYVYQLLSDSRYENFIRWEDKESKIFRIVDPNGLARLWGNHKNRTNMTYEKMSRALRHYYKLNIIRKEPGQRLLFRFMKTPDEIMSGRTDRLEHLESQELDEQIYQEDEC
sequence,measurement,setting,value
CACCTA,binding signal,FLI1,"1.06 fold enrichment (6-mer frequency, TF over GST control)"
same,binding signal,ELK1,"1.01 fold enrichment (6-mer frequency, TF over GST control)"
same,binding signal,GABPA,"1.04 fold enrichment (6-mer frequency, TF over GST control)"
same,binding signal,ELF1,"1.02 fold enrichment (6-mer frequency, TF over GST control)"
same,binding signal,EHF,"1.05 fold enrichment (6-mer frequency, TF over GST control)"
same,binding signal,SPIC,"1.09 fold enrichment (6-mer frequency, TF over GST control)"
same,binding signal,ELF4,"1.1 fold enrichment (6-mer frequency, TF over GST control)"
same,binding signal,ELK4,"1 fold enrichment (6-mer frequency, TF over GST control)"
same,binding signal,ELF3,"1.18 fold enrichment (6-mer frequency, TF over GST control)"
same,binding signal,ERF,"1.06 fold enrichment (6-mer frequency, TF over GST control)"
same,binding signal,ETV7,"1.08 fold enrichment (6-mer frequency, TF over GST control)"
same,binding signal,ETV6,"1.02 fold enrichment (6-mer frequency, TF over GST control)"

# Source: PMC7862700, “An all-to-all approach to the identification of sequence-specific readers for epigenetic DNA modifications on cytosine”
